# PubChem BioAssay (NCATS)
# Results filed as inconclusive are left out. Where a call stands in place of a potency, no number is given. Activity calls are given as the source filed them. Calls come from the whole dose curve; as a rule, active = well fitted curve in the direction sought with a large enough effect; inconclusive = small, poorly fitted or top-dose-only effect, or another doubt; inactive = no such curve, though single readings can be large; an effect the other way counts as inactive or inconclusive.
# Legend:
# [1] = target: Alpha-galactosidase (Coffea arabica) (UniProt Q42656); test: Counterscreen for Glucocerebrosidase Inhibitors: qHTS Assay for Coffee Bean alpha-Galactosidase at pH 4.5 (AID 957); conditions: purified coffee bean alpha-galactosidase, fluorogenic substrate; series mostly up to 76.9 µM
# Method in brief: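 Enzyme is added first (2 nM final), then compounds titrated from 0.7 nM to 77 uM, then 80 uM 4-methylumbelliferyl alpha-D-galactopyranoside; after 20 min at room temperature a pH 10 NaOH/glycine stop precedes fluorescence reading at 365/440 nm.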
# [2] = target: Alpha-galactosidase (Coffea arabica) (UniProt Q42656); test: Counterscreen for Glucocerebrosidase Inhibitors: qHTS Assay for Coffee Bean alpha-Galactosidase at pH 5.9 (AID 998); conditions: coffee bean alpha-galactosidase enzyme assay; series mostly up to 76.9 µM
# Method in brief: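 In 50 mM citric acid pH 5.9 with 0.005% Tween-20, coffee bean enzyme hydrolyses 80 uM 4-MU alpha-D-galactopyranoside over 20 min at RT. Activity is normalized to controls; AC50 comes from Hill-modelled concentration-response data.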
# [3] = MultiTox-Fluor Cytotoxicity Assay - LYMP1-002 - Dead Cells (AID 960); conditions: LYMP1-002 lymphoblastoid cells, dead-cell protease fluorescence; series mostly up to 46.1 µM; note: potency is the fitted concentration of half-maximal effect; nearly all actives have a fitted effect of over 60% in size
# Method in brief: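 Cells were plated, rested 5 hr, then treated with compound dilution series for 16 hr at 37 C. After adding substrate reagent and 60 min at room temperature, dead-cell protease fluorescence gave concentration-response curves fitted by the Hill equation.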
# Chain of Alpha-galactosidase (Coffea arabica) (Q42656 whole entry, looked up): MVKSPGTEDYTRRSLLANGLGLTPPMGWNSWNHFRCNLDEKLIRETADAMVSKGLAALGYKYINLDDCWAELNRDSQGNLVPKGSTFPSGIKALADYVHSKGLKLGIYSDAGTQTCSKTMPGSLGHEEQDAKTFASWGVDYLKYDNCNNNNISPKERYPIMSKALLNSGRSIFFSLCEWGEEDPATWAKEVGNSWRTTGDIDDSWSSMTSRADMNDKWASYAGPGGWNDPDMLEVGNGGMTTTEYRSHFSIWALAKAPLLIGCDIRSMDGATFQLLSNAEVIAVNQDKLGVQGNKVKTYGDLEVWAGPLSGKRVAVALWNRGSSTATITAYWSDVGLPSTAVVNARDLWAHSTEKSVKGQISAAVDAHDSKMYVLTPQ
Compound,outcome [1],outcome [2],Potency [3]
NC(=O)c1ncn([C@@H]2O[C@@H](CO)[C@@H](O)[C@H]2O)c1O,inactive,inactive,
CCn1ccnc1C[C@@H]1COc2ccccc2O1,inactive,inactive,
CC(C)(C)c1ccc(S(=O)(=O)/C=C\C#N)cc1,inactive,inactive,
CNC(=O)[C@@H]1O[C@@H](n2cnc3c(NCc4cccc(I)c4)ncnc32)[C@H](O)[C@@H]1O,inactive,inactive,
CCCCCCCCCCCCCCCCCC(=O)O[C@H](CC(=O)O)C[N+](C)(C)C,inactive,inactive,
CN(C)C(=O)/N=N\C(=O)N(C)C,inactive,inactive,
CCN(CC)CC#CCOC(=O)[C@@](O)(c1ccccc1)C1CCCCC1,inactive,inactive,
COc1cccc(OC)c1OCCNC[C@@H]1COc2ccccc2O1,inactive,inactive,
COc1cccc2c1[C@@H]1CN(CCCCn3c(=O)[nH]c4c(sc5ncc(-c6ccccc6)nc54)c3=O)C[C@H]1CO2,inactive,inactive,
CC[C@]1(O)C[C@H]2CN(CCc3c([nH]c4ccccc34)[C@](C(=O)OC)(c3cc4c(cc3OC)N(C=O)[C@H]3[C@@](O)(C(=O)OC)[C@H](OC(C)=O)[C@@]5(CC)C=CCN6CC[C@]43[C@H]65)C2)C1,inactive,inactive,
Cc1cc(C)c(/C=C2/C(=O)Nc3ccccc32)[nH]1,inactive,inactive,
O=C(O)CC[C@@H](NC(=O)c1ccccc1C(=O)O)C(=O)O,inactive,inactive,
CSc1ccc2c(c1)[C@H](N1CCN(C)CC1)Cc1ccccc1S2,inactive,inactive,
CN=C(NC#N)Nc1ccc(C2=NNC(=O)C[C@@H]2C)cc1,inactive,inactive,
COc1cc2nc(N3CCN(C(=O)OCc4ccccc4)[C@H](C(=O)NC(C)(C)C)C3)nc(N)c2cc1OC,inactive,inactive,
CC(C)(C)c1onc(OCP(=O)(O)O)c1C[C@@H](N)C(=O)O,inactive,inactive,
CC(C)NC[C@H](O)c1ccc(NS(C)(=O)=O)cc1,inactive,inactive,
OC[C@@H]1O[C@@H](n2cnc3c(Nc4ccccc4)ncnc32)[C@@H](O)[C@H]1O,inactive,inactive,
COc1ccc(CCN(C)CCC[C@@](C#N)(c2cc(OC)c(OC)c(OC)c2)C(C)C)cc1OC,inactive,inactive,
CCCN[C@@H](C)C(=O)Nc1ccccc1C,inactive,inactive,
CSC(N)=NCCC[C@@H](N)C(=O)O,inactive,inactive,
O=C1c2c(O)cc(O)cc2O[C@@H](c2ccc(O)c(O)c2)[C@H]1O,inactive,inactive,
O=C(O)/C=C\[C@H](O)c1ccc(Cl)cc1,inactive,inactive,

Compound,outcome [1],outcome [2],Potency [3]
Nc1nc(Nc2ccccc2)nc2c1ncn2[C@@H]1O[C@@H](CO)[C@H](O)[C@@H]1O,inactive,inactive,
Cc1ccccc1[C@@H](OCCN(C)C)c1ccccc1,inactive,inactive,
CN1CCc2cc(O)c(O)cc2[C@H](c2ccccc2)C1,inactive,inactive,
COc1ccc([C@H]2Sc3ccccc3N(CCN(C)C)C(=O)[C@H]2OC(C)=O)cc1,inactive,inactive,
CN1CCN2c3ccccc3Cc3ccccc3[C@@H]2C1,inactive,inactive,
C[C@@H]1C[C@@H]2[C@H]3CCC4=CC(=O)C=C[C@]4(C)[C@]3(Cl)[C@@H](O)C[C@@]2(C)[C@@]1(O)C(=O)CO,inactive,inactive,
CNC(=O)[C@@H]1O[C@@H](n2cnc3c(NCc4ccc(N)cc4)ncnc32)[C@@H](O)[C@H]1O,inactive,inactive,
O=c1n(CC2CO2)c(=O)n(CC2CO2)c(=O)n1CC1CO1 (centres undefined),,,31.6 µM (active)
N[C@H](Cc1ccc(F)cc1)C(=O)O,inactive,inactive,
N[C@H](CCCP(=O)(O)O)C(=O)O,inactive,inactive,
OC[C@@H]1O[C@@H](n2cnc3c(NC4CCCC4)ncnc32)[C@@H](O)[C@H]1O,inactive,inactive,
N[C@H](Cc1ccc(Cl)cc1)C(=O)O,inactive,inactive,
COCCOC(=O)C1=C(C)NC(C)=C(C(=O)OC(C)C)[C@@H]1c1cccc([N+](=O)[O-])c1,inactive,inactive,
O=C(O)C[C@@H]1CCCc2ccccc2[C@H]1O,inactive,inactive,
CC(C)(C(=O)O)c1ccc([C@@H](O)CCCN2CCC(C(O)(c3ccccc3)c3ccccc3)CC2)cc1,inactive,inactive,
O=S(=O)(NCCNC/C=C\c1ccc(Br)cc1)c1cccc2cnccc12,inactive,inactive,
CC[C@H](C)[C@@H]1O[C@]2(CC[C@@H]1C)C[C@H]1C[C@H](CC=C(C)[C@@H](O[C@H]3C[C@H](OC)[C@H](O[C@H]4C[C@H](OC)[C@H](O)[C@H](C)O4)[C@H](C)O3)[C@@H](C)C=CC=C3CO[C@@H]4[C@@H](O)C(C)=C[C@H](C(=O)O1)[C@@]34O)O2,inactive,inactive,
CN(C)C/C=C(\c1ccc(Br)cc1)c1cccnc1,inactive,inactive,
CC(=O)/C(C)=N\O,inactive,inactive,
Cn1cc(C(F)(F)F)nc1-c1ccc(OC[C@@H](O)CNCCOc2ccc(O)c(C(N)=O)c2)cc1,inactive,inactive,
Nc1nc(Cl)nc2c1ncn2[C@@H]1O[C@@H](CO)[C@@H](O)[C@H]1O,inactive,inactive,
O[C@H](CN1CCN(c2cccc(Cl)c2)CC1)C(c1ccccc1)c1ccccc1,inactive,inactive,
